# Source: PubChem BioAssay AID738 (SRMLSC, 2007)
# In all, about 98,000 compounds went through this assay and about 4,900 (5%) were called active. Shown is part of a subset that was picked to be rich in actives. Unmarked numbers belong to inactive results. No stated cut-off is given here; in the data, active means inhibition above about 30%; inactive means the rest.
# Test: growth inhibition of yeast control strain, primary screen, counter-screen for post-Golgi transport modulator project (AID 738)
# Conditions: efflux-deficient yeast background strain, growth absorbance A615, 16 h; at 10 µM; hits give high values
row,SMILES,inhibition
1,COC(=O)CN(C(=S)Nc1ccc(Cl)cc1)C1CC(=O)N(c2ccc(OC)cc2)C1=O (configuration not stated),7.41%
2,COC(=O)c1ccc(Sc2ccc(F)cc2)c(N)c1,7.42%
3,Cc1nc2ccccc2c2oc(C(=O)NCCCN3CCC(C)CC3)cc12,38.5% (active)
4,CC(=O)N1CCN(c2cccc(C)c2C)CC1,3.94%
5,CNS(=O)(=O)c1cnccc1N1CCN(c2cccc(C)c2)CC1,1.59%
6,CCOC(=O)c1ccc(N2C(=O)CC(N3CCC(C(=O)OCC)CC3)C2=O)cc1 (configuration not stated),0%
7,CCOC(=O)N1CCN(C(c2cccnc2)c2ccc3cccnc3c2O)CC1 (configuration not stated),1.65%
8,O=C(CN1C(=O)CC(c2ccccc2)=Nc2ccccc21)NC1CCCCC1,7.73%
9,CC1CC(C)CN(C/C=C/c2ccccc2[N+](=O)[O-])C1 (configuration not stated),7.64%
10,Nc1ccc(Oc2ccc(Cl)cc2)cc1,10%
11,O=C(COc1ncnc2c(Cl)cc(Cl)cc12)N1CCN(S(=O)(=O)c2ccccc2)CC1,0.78%
12,O=C1CN(c2nc(-c3ccccc3)c3cc(Br)ccc3n2)c2ccccc2N1,6.52%
13,Cc1nc(NC2=NC(C(=O)Nc3ccc(Cl)cc3)CC(=O)N2)nc2ccccc12 (configuration not stated),-4.48%
14,COC(=O)C1=C(C)Nc2ncnn2C1c1cccnc1 (configuration not stated),15%
15,O=S(=O)(c1ccccc1)N(CC(O)CN1CCCCC1)c1ccccc1 (configuration not stated),-1.97%
16,O=C(Nc1ccc(Br)cc1)C1CCC(=O)N1Cc1ccccc1Cl (configuration not stated),-0.46%
17,COc1ccc(C2CC(=O)Nc3sc(=N)c4c(N)c(C#N)c(N)nc4c32)cc1OC (configuration not stated),24.2%
18,CCCCNC(=O)C(=O)c1ccccc1NC(C)=O,7.01%
19,CN=C1S/C(=C\c2ccc(Sc3ccc(Cl)cc3)o2)C(=O)N1C,-6.09%
20,CC1Cc2ccccc2N1CC(=O)Nc1ccc2c(c1)OC(F)(F)O2 (configuration not stated),17.9%
21,COc1ccc(C(=O)Oc2cc(/C=N/NS(=O)(=O)c3ccc(C)cc3)ccc2OC)cc1,4.53%
22,COc1cc(Cl)c(C)cc1NC(=O)CSc1nnc(-c2ccco2)n1CC(C)C,34% (active)
23,Cc1ccc(C(=O)N2CCCC2)c(F)c1F,-0.75%

row,SMILES,inhibition
1,O=c1cc(N2CCN(Cc3ccccc3)CC2)c(-c2ccccc2)n[nH]1,23.1%
2,O=S(=O)(O)c1nc2ccccc2n1Cc1ccc(Cl)cc1,2.95%
3,NC(=O)COc1ccc(/C=N/NC(=O)C2CCCN2S(=O)(=O)c2ccc(Cl)cc2)cc1 (configuration not stated),18.9%
4,Cc1cc(C=O)c(C)n1-c1ccc(NC2CCCCC2)c([N+](=O)[O-])c1,39% (active)
5,COC(=O)c1ccc(C(=O)Nc2cc(Cl)ccc2Cl)cc1NC(=O)c1ccccc1C,1.48%
6,Cc1cccc(-n2ncc(C#N)c2-n2cccc2)c1,20.2%
7,COc1ccccc1C1C2=C(COC2=O)Nc2cc3c(cc21)OCO3 (configuration not stated),6.27%
8,COc1ccc(Oc2coc3cc(OC(=O)c4cncc(Br)c4)ccc3c2=O)cc1,-3.94%
9,Cc1cc2cc3c(cc2nc1SCC(=O)Nc1c(C)cccc1C)CCC3,13.7%
10,O=C(Nc1ccc2c(c1)OCCO2)c1cnccn1,14.2%
11,O=C(Nc1ccn(Cc2ccccc2F)n1)c1ccc(COc2ccc(Cl)cc2Cl)o1,27.6%
12,COc1ccc(NC(C)=O)cc1NC(=O)CN1CCN(C2c3ccccc3-c3ccccc32)CC1,89.2% (active)
13,CCC(C)NC(=O)CCCc1ccccc1 (configuration not stated),28.4%
14,CCN(CC)CC(=O)c1c[nH]c2ccc(OC)cc12,15.9%
15,O=[N+]([O-])c1ccc(Oc2ccc(F)cc2Br)c2ccncc12,68.3% (active)
16,COc1ccc(/C=C2\CCCC3C2=NN(C(=O)c2scnc2C)C3c2ccc(OC)cc2)cc1 (configuration not stated),9.28%
17,Cc1ccc(S(=O)(=O)NCC(=O)N2CCN(c3ccccn3)CC2)cc1,2.13%
18,Cc1ccc(-c2noc(CSc3nnc(-c4ccccc4)n3C)n2)cc1,22.3%
19,CN(C)/C=C(\C#N)C(=O)c1cccnc1Oc1ccc(F)cc1F,2.7%
20,COc1ccc(CCNC(=O)c2ccco2)cc1,14.4%
21,CCC(=O)c1ccc(OCC(O)CN2CC(C)OC(C)C2)cc1 (configuration not stated),30.9% (active)
22,CCc1nc(Nc2ccc3nccnc3c2)c2oc3ccccc3c2n1,4.28%
23,COC(=O)/C=C/C(=O)NCc1ccco1,4.81%

row,SMILES,inhibition
1,Cc1ccc(-n2c(C)cc(/C=N/Nc3ccc([N+](=O)[O-])cn3)c2C)c(C)c1,3.3%
2,Cc1nc2cc(NC(=O)NCc3ccccc3)ccc2o1,12.9%
3,S=c1[nH]nc(-c2ccco2)n1/N=C/c1ccc(Br)s1,32.1% (active)
4,Cc1ccc(-c2nc3ccccc3[nH]2)cc1NC(=O)c1sc2ccccc2c1Cl,12.1%
5,c1ccc(-n2nnnc2NC2CCCCCC2)cc1,2.73%
6,Cc1cc2cc3c(N)[nH]nc3nc2cc1C,8.93%
7,Clc1cccc(-c2nc3nc4ccccc4nc3n2Cc2ccco2)c1,32.4% (active)
8,O=S(=O)(c1ccc(OCC(O)CN2CCN(c3ccccc3Cl)CC2)cc1)N1CCOCC1 (configuration not stated),-0.44%
9,C=CCNC(=O)c1cc2nc(C3CC3)cc(C(F)F)n2n1,11%
10,O=C(CN1CCN(c2nc(-c3ccccc3)cs2)CC1)NCc1ccc2c(c1)OCO2,44.6% (active)
11,FC(F)(F)c1nc2ccccc2nc1N/N=C/c1ccc(Cl)cc1,-2.3%
12,CC(C)CNC(=S)NNC(=O)c1ccccc1OC(F)F,9.35%
13,O=C(Cc1ccc(S(=O)(=O)N2CCOCC2)s1)NCCC(c1ccccc1)c1ccccc1,22.9%
14,CCOC(=O)c1c(NC(=S)NC(=O)c2ccco2)sc2c1CCCC2,3.33%
15,N#Cc1nc(COc2ccc(-c3ccccc3)cc2)oc1NCc1cccnc1,94.2% (active)
16,Cc1cc(C)n(C(=O)c2ccc(C)c(S(=O)(=O)N3CCOCC3)c2)n1,11.4%
17,CCOC(=O)C1CCN(C(=O)c2oc3ccc(S(=O)(=O)N4CCCCCC4)cc3c2C)CC1,8.75%
18,Cc1cc(-c2ccccc2)n2nc(C)c(-c3ccccc3)c2n1,0.91%
19,Cc1noc(C)c1COC(=O)c1cc2ccccc2cc1O,19.3%
20,COC(=O)CNC(=O)c1ccccc1F,4.83%
21,COC(=O)c1cc(C(=O)OC)cc(N2C(=O)CC(N3CCN(c4ccccc4)CC3)C2=O)c1 (configuration not stated),-1.95%
22,Cc1ccc(S(=O)(=O)N(CC(=O)N2CCc3ccccc3C2)c2cccc(Cl)c2)cc1,53.7% (active)
23,Cc1c(C(=O)NCc2ccccc2)cnn1-c1ccccc1,9.12%

row,SMILES,inhibition
1,C=C(C)COc1ccc(-c2n[nH]c(C)c2-c2ccccc2OC)c(O)c1,7.96%
2,O=C(CSc1nnc(-c2cccs2)n1Cc1ccccc1)N1CCc2ccccc2C1,40.2% (active)
3,COc1c(C)cccc1C(=O)Nc1cc(Cl)ccc1N1CCOCC1,87.2% (active)
4,CCOC(=O)/C(=C\c1ccc([N+](=O)[O-])cc1)C(=O)c1cc(C(C)=O)c(Nc2ccccc2)s1,92% (active)
5,O=C(NC(Nc1nc2ccc([N+](=O)[O-])cc2s1)(C(F)(F)F)C(F)(F)F)c1ccccc1,89.5% (active)
6,CC(C)C(NS(=O)(=O)c1cccs1)C(=O)Nc1nc(C(C)(C)C)cs1 (configuration not stated),16.8%
7,COc1ccc(Nc2nc(-c3ccccc3)cs2)cc1,6.6%
8,S=C(NCc1cccs1)Nc1ccc(Cl)cc1,1.15%
9,C/C(=N/NC(=O)c1ccc(NC(=O)c2ccc(F)cc2)cc1)c1ccccc1,4.86%
10,CC(C)Oc1ccc(CCc2n[nH]c(=S)n2Cc2ccccc2)cc1,-1.67%
11,Cn1c(=O)c(C(=O)Nc2ncccn2)c(O)c2ccccc21,44.2% (active)
12,Cc1cc(C)cc(OCC(=O)Nc2nc3ccc([N+](=O)[O-])cc3s2)c1,11.7%
13,CC(C)c1ccc(NS(=O)(=O)c2cn(C)c(=O)n(C)c2=O)cc1,94.4% (active)
14,CCOC(=O)c1cnc(SC)nc1Sc1ccc(Cl)cc1Cl,3.77%
15,COc1cc(OC)c(C(=O)Nc2ccc(N(C)C)cc2)cc1OC,27.7%
16,CC(=O)N/C(=C/c1ccc(Cl)cc1)C(=O)NCCc1c[nH]c2ccccc12,17.4%
17,CC(=O)c1ccc(Cc2ncc(C(F)(F)F)cc2Cl)s1,5.66%
18,O=c1oc2c(CN3CCCCC3)c(O)ccc2c2c1CCCCC2,-5.61%
19,NS(=O)(=O)c1cccnc1Nc1cccc(Cl)c1,7.66%
20,Cc1cc(NC(=O)CN2CCCC(C)C2)n(-c2nc3ccccc3s2)n1 (configuration not stated),19.3%
21,CCC(c1nnnn1Cc1ccco1)N(CCc1ccccc1)Cc1cc2ccc(OC)cc2[nH]c1=O (configuration not stated),5.86%
22,O=C(CNCCO)NC12CC3CC(CC(C3)C1)C2,33.3% (active)
23,COc1cc(/C=N/NC(=O)Nc2ccccc2)ccc1OCCOc1ccccc1C,-1.48%
